An excerpt weighted towards active compounds, which were near 1.2% of everything screened.
Avidin bead fluor: green autofluorescence of compounds with avidin beads – biophysical, 488/530 nm, flow cytometry, artefact control, profiling panel. compound fluorescence 488/530 nm; active compounds read high. fluorescence (KMESF) at 10 µM. actives 0.38% (n = 220,000); in the data active = fluorescence above about 47
RGS7-Gao: RGS7-Galphao binding modulators, primary screen, biochemical, multiplexed bead flow cytometry. binding response (% of control), % at 10 µM. Guanine nucleotide-binding protein G(o) subunit alpha (Homo sapiens), P09471. actives 0.35% (n = 220,000). actives lie on both sides; in the data active = binding response below about 49% or above about 150%; inconclusive = no clear call, values can overlap the other calls; inactive = in between;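 note: fluorescent Galphao held in activated GDP-AlF4 state binding bead-coupled RGS7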
Target sequence (P09471 whole entry, looked up): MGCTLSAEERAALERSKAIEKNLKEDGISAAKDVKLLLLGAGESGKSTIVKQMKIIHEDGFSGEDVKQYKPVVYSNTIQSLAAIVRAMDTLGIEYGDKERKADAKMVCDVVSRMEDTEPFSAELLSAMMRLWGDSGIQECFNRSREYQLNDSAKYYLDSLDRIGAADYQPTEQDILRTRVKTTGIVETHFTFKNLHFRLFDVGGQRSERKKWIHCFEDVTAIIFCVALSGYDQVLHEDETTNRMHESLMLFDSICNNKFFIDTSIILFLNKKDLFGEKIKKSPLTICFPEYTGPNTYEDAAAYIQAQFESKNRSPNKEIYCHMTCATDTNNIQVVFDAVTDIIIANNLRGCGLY
RGS16-Gao HTS: modulators of RGS16 binding to Galphao, primary screen, biochemical, human proteins, multiplexed bead flow cytometry | Regulator of G-protein signaling 16 (Homo sapiens) + Guanine nucleotide-binding protein … | bead-based flow cytometry RGS16-Galphao binding, fluorescence; actives lie on both sides | binding response (% of control), % at 10 µM | actives 0.38% (n = 220,000) | AID 1441, 2008;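 note: Galphao activated by GDP with aluminum fluoride before binding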
Target sequence (O15492 whole entry, looked up): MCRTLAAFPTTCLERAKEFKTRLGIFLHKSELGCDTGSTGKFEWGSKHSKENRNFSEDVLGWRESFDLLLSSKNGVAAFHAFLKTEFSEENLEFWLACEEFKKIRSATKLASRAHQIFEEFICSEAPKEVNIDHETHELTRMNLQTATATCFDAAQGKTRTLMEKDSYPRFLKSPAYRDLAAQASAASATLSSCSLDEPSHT
Target sequence (P09471 whole entry, looked up): as the sequence (P09471 whole entry, looked up) above
GSH bead fluor: compound fluorescence on glutathione beads, profiling panel, artefact control, biophysical, 488/530 nm, flow cytometry. actives 0.25% (n = 190,000). fluorescence (KMESF) at 10 µM. AID 1776, 2009. GSH beads flow cytometry, compound fluorescence 488/530 nm; active compounds read high; in the data active = fluorescence above about 89;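 note: glutathione beads carrying GST-tagged Bcl family fusion proteins plus one bare bead set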
RGS4-Gao reg: modulators of RGS4 binding to Galphao, primary screen, biochemical, multiplexed bead flow cytometry; actives lie on both sides; binding response (% of control), % at 10 µM; actives 0.33% (n = 220,000); AID 1415, 2008; in the data active = binding response below about 49% or above about 150%; inactive = in between;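 note: fluorescent Galphao activated with aluminum fluoride binding bead-coupled RGS4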
RGS8-Gao: RGS8-Galphao binding modulators, primary screen, biochemical, multiplexed bead flow cytometry | Guanine nucleotide-binding protein G(o) subunit alpha (Homo sapiens), P09471 | actives lie on both sides | response (percent of control binding), % at 10 µM | actives 0.34% (n = 220,000); in the data active = response below about 60% or above about 140%; inactive = in between;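 note: Galphao activated as the GDP aluminium fluoride complex binding bead-coupled RGS8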
RGS-Gao: modulators of RGS–Galpha-o binding, primary screen, biochemical, multiplexed beads, flow cytometry, RGS4/7/8/16/19; shares compounds with RGS16-Gao HTS; multiplexed bead flow cytometry; RGS4–Galpha-o binding response, % at 10 µM; actives 99% (n = 1,600); AID 1504, 2009;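 note: fluorescently labeled Galpha-o bound to GDP with aluminium fluoride binding biotinylated RGS beads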
Avidin counter: disruption of biotin probe capture by avidin, counter-screen for RGS protein interaction modulators, biochemical, flow cytometry, bead-based; shares compounds with RGS16-Gao HTS; streptavidin beads, fluorescein-biotin binding; inhibition, % at 10 µM; 1,700 tested, under 10 active;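 active = inhibition above 50%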;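 note: median green fluorescence of gated singlet beads compared with DMSO control wells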
RGS8-Gao single: RGS8-Galphao binding modulators, confirmation, biochemical, multiplexed bead flow cytometry, single concentration; shares compounds with RGS16-Gao HTS; bead-based flow cytometry RGS8-Galphao binding, fluorescence; actives lie on both sides; binding response (% of control), % at 10 µM; actives 3% (n = 1,700); in the data active = binding response below about 72% or above about 130%; inactive = in between;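 note: Galphao activated as GDP AlF4 complex before binding bead RGS8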
RGS7-Gao confirm: RGS7-Galphao binding modulators, confirmation, biochemical, multiplexed bead flow cytometry, single concentration | AID 1837, 2009 | actives 7.8% (n = 1,700) | shares compounds with RGS16-Gao HTS | bead-based flow cytometry RGS7-Galphao binding; actives lie on both sides | response (percent of control binding), % at 10 µM; in the data active = response below about 75% or above about 130%; inactive = in between;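 note: fluorescent Galphao activated with GDP and aluminum fluoride binding bead-coupled RGS7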
RGS16-Gao conf: modulators of RGS16-Galphao protein binding, confirmation, biochemical, single concentration, multiplexed bead flow cytometry; response (% of control binding), % at 10 µM; bead-based flow cytometry; actives lie on both sides; shares compounds with RGS16-Gao HTS; AID 1838, 2009; actives 4% (n = 1,700); in the data active = response below about 74% or above about 130%; inactive = in between;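 note: Galphao activated as the GDP aluminium fluoride complex binding bead-coupled RGS16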
RGS4-Gao confirm: modulators of RGS4-Galphao protein binding, confirmation, biochemical, single concentration, multiplexed bead flow cytometry. shares compounds with RGS16-Gao HTS. actives 4% (n = 1,700). AID 1840, 2009. actives lie on both sides. binding response (% of control), % at 10 µM; in the data active = binding response below about 74% or above about 130%; inactive = in between
RGS19-Gao single: regulators of RGS19-Galphao binding, confirmation, biochemical, single point, multiplexed bead flow cytometry; AID 1841, 2009; actives 5% (n = 1,700); bead-based flow cytometry RGS19-Galphao binding; actives lie on both sides; response (percent of control binding), % at 10 µM; shares compounds with RGS16-Gao HTS; in the data active = response below about 50% or above about 160%; inactive = in between
Each line names hits and unclear results; the compound was inactive in the other large screens (follow-up assays come after a bar, where shown); [ ] = another dose, or the depositor's remark. Unless noted, the rule behind the calls is not given here.

CCOC(=O)c1c(C)nc(SCC(N)=O)c(C#N)c1-c1ccccc1	RGS16-Gao HTS 181.8[activator] | RGS-Gao 111.4 | Avidin counter inactive | RGS8-Gao single inactive | RGS7-Gao confirm inactive | RGS16-Gao conf inactive | RGS4-Gao confirm inactive | RGS19-Gao single inactive
Cc1[nH]n(-c2ccccc2)c(=S)c1C=NCCCN=Cc1c(C)[nH]n(-c2ccccc2)c1=S	RGS16-Gao HTS -0.3, RGS8-Gao 52 | RGS-Gao 92 | Avidin counter inactive | RGS8-Gao single inactive | RGS7-Gao confirm inactive | RGS16-Gao conf 74 | RGS4-Gao confirm inactive | RGS19-Gao single 47
CCOC(=O)c1ccc[n+](C(C)C(=O)c2ccc(-c3ccccc3)cc2)c1 (configuration not stated)	none
CC(=O)N(C)c1ccc(NC(=S)NCC(C)C)cc1	none
O=c1[nH]c(CN2CCOCC2)nc2ccccc12	none
CC1CCC(NC(=O)CN(C)S(=O)(=O)c2cccc3cccnc23)CC1 (configuration not stated)	RGS7-Gao inconclusive, RGS16-Gao HTS 19.5, RGS4-Gao reg 26.4, RGS8-Gao 32.7 (no result: GSH bead fluor) | Avidin counter inactive | RGS8-Gao single inactive | RGS7-Gao confirm inactive | RGS16-Gao conf inactive | RGS4-Gao confirm inactive | RGS19-Gao single inactive
Cc1ccc2c(c1)NC(=O)C(CC(=O)NCc1cccnc1)O2 (configuration not stated)	RGS4-Gao reg 154[activator], RGS8-Gao 161[activator] | Avidin counter inactive | RGS8-Gao single inactive | RGS7-Gao confirm inactive | RGS16-Gao conf inactive | RGS4-Gao confirm inactive | RGS19-Gao single inactive
COc1ccc(N2CCN(c3nc4ccccc4n3CC(=O)c3ccccc3)CC2)cc1	Avidin bead fluor 76, RGS7-Gao 165[activator] | RGS-Gao 108 | Avidin counter inactive | RGS8-Gao single inactive | RGS7-Gao confirm inactive | RGS16-Gao conf inactive | RGS4-Gao confirm inactive | RGS19-Gao single inactive
O=c1c2ccccc2sn1-c1cc(S(=O)(=O)N2CCOCC2)ccc1N1CCOCC1	RGS16-Gao HTS 0.6, RGS8-Gao 47.8 | RGS-Gao 98.8
COc1ccc(NC(=O)Nc2cc(C)ccc2OC(F)F)c(OC)c1	none (no result: Avidin bead fluor, RGS7-Gao, RGS16-Gao HTS, RGS4-Gao reg, RGS8-Gao) | Avidin counter inactive | RGS8-Gao single inactive | RGS7-Gao confirm 71.6 | RGS16-Gao conf inactive | RGS4-Gao confirm inactive | RGS19-Gao single inactive
O=C(N=Nc1c(O)[nH]c2ccc(Br)cc12)c1cc(-c2cccc3ccccc23)n[nH]1	RGS16-Gao HTS 8.3 | RGS-Gao 89.2 | Avidin counter inactive | RGS8-Gao single inactive | RGS7-Gao confirm inactive | RGS16-Gao conf inactive | RGS4-Gao confirm inactive | RGS19-Gao single inactive
CCC(OC(=O)C1=Cc2ccccc2OC1)C(=O)NC1CCCC1 (configuration not stated)	none (no result: Avidin bead fluor, RGS7-Gao, RGS16-Gao HTS, RGS4-Gao reg, RGS8-Gao) | Avidin counter inactive | RGS8-Gao single inactive | RGS7-Gao confirm inactive | RGS16-Gao conf inactive | RGS4-Gao confirm inactive | RGS19-Gao single inactive
O=C1NCC(O)=C1C=NC12CC3CC(CC(C3)C1)C2	none | Avidin counter inactive | RGS8-Gao single inactive | RGS7-Gao confirm inactive | RGS16-Gao conf inactive | RGS4-Gao confirm inactive | RGS19-Gao single inactive
CCCS(=O)(=O)Nc1ccc2cn[nH]c2c1	RGS7-Gao inconclusive
Cc1ccc(OCCCCn2c(CO)nc3ccccc32)cc1	none
C=CCN(C(=O)Nc1ccc(F)cc1)C1CC(=O)N(c2ccc(OC)cc2)C1=O (configuration not stated)	RGS8-Gao 158[activator] | RGS-Gao 134 | Avidin counter inactive | RGS8-Gao single inactive | RGS7-Gao confirm inactive | RGS16-Gao conf inactive | RGS4-Gao confirm inactive | RGS19-Gao single inactive
CCCNC(=O)NC(=O)COC(=O)CNS(=O)(=O)/C=C/c1ccccc1	none
O=C1C(C=NCc2ccco2)=C(O)c2ccccc21	RGS16-Gao HTS -57 | RGS-Gao 90 | Avidin counter inactive | RGS8-Gao single inactive | RGS7-Gao confirm inactive | RGS16-Gao conf inactive | RGS4-Gao confirm inactive | RGS19-Gao single inactive
CSc1nc(N)nc(N(C)C)n1	RGS7-Gao inconclusive (no result: GSH bead fluor)
Cc1cc(C)nc(NNC(=O)NC2CCCCC2)n1	RGS7-Gao -8.8, RGS16-Gao HTS -20, RGS4-Gao reg -11, RGS8-Gao 2.4 | Avidin counter inactive | RGS8-Gao single inactive | RGS7-Gao confirm inactive | RGS16-Gao conf inactive | RGS4-Gao confirm inactive | RGS19-Gao single inactive
C=CCNc1nc(Nc2ccccc2F)nc(OCC)n1	none
